# Results from PubChem BioAssay (NCATS).
# Records with an inconclusive call do not appear. Entries that show only a call come without a potency. Values without a mark were called inactive. Active and inactive are the calls of the source. The call rests on the fitted dose curve; in most records, active means well fitted curve in the direction sought with a large enough effect; inconclusive means small, poorly fitted or top-dose-only effect, or another doubt; inactive means no such curve, though single readings can be large; an effect the other way counts as inactive or inconclusive.
# Legend:
# [1] = molecular target: Tyrosyl-DNA phosphodiesterase 1 (Homo sapiens) (UniProt Q9NUW8); assay: Confirmation Assay for Inhibitors of Tyrosyl-DNA Phosphodiesterase (TDP1) (AID 489007); details: recombinant human TDP1 enzymatic activity, dose-response; further: potency means the concentration at half of the fitted maximal effect; nearly all actives have a fitted effect of over 40% in size
# Sequence of Tyrosyl-DNA phosphodiesterase 1 (Homo sapiens) (Q9NUW8 whole entry, looked up): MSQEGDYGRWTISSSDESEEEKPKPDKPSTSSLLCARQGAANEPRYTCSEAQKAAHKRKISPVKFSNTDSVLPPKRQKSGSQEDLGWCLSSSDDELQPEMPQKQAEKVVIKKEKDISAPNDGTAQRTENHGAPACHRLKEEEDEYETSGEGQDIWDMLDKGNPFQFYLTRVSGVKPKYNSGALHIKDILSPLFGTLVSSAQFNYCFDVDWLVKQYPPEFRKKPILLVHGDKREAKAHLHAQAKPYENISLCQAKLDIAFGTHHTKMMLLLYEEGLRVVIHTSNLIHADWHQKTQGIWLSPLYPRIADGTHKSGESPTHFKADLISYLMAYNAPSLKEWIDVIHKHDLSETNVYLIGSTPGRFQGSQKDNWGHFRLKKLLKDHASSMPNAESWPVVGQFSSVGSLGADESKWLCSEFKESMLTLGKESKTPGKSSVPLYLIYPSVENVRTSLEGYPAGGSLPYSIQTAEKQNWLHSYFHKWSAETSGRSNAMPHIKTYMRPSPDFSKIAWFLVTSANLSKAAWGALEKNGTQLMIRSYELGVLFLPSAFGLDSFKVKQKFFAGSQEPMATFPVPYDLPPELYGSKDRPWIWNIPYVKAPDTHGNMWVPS
# Method in brief: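 Compounds are preincubated 15 min at room temperature with 1 nM recombinant human Tdp1. The reaction starts on adding 15 nM FITC-phosphotyrosine DNA substrate, runs 5 min, and is detected by AlphaScreen beads after 10 min.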
# [2] = molecular target: ATP-dependent 6-phosphofructokinase (Trypanosoma brucei brucei) (UniProt O15648); assay: qHTS Assay to Find Inhibitors of T. brucei phosphofructokinase: hit validation (AID 492961);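 further: luminescence reports ADP formed as PFK phosphorylates fructose-6-phosphate with ATP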; details: T. brucei PFK, ADP-Glo luminescence; series mostly up to 51.4 µM
# Sequence of ATP-dependent 6-phosphofructokinase (Trypanosoma brucei brucei) (O15648 whole entry, looked up): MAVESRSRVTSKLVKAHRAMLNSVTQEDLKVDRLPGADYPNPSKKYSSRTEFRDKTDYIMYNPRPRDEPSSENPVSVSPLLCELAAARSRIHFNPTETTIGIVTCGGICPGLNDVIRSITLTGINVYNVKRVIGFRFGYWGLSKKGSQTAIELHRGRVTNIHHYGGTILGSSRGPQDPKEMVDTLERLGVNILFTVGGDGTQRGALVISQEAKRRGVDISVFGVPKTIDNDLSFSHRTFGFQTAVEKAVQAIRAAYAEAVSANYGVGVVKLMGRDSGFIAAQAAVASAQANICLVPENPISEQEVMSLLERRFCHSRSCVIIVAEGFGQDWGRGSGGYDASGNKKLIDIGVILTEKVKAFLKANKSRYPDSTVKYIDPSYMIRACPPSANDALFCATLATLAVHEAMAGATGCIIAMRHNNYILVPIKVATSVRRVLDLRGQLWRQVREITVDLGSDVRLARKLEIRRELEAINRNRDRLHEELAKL
# Method in brief: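 PFK 1.25 nM, F6P 0.5 mM, ATP 0.1 mM, MgCl2 5 mM, 0.1 M TEA pH 8.0, Tween20 0.01%, BSA 0.1%; 45 min RT. ADP-Glo two-step detection, luminescence. qHTS titration; curve fitting with curve-class categorization.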
# [3] = qHTS profiling for inhibitors of Plasmodium falciparum proliferation (AID 504749); further: potency means the concentration at half of the fitted maximal effect; on all read-outs here: nearly all actives have a fitted effect of over 60% in size; details: P. falciparum in erythrocytes, SYBR Green DNA, 72 h; for activity, negative = inhibition: at 28.7 µM (top of the series)
# Method in brief: (§1)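 Quantitative HTS: compounds pinned into medium, infected erythrocytes added (0.3% parasitemia, 2.5% hematocrit), 72 h culture at 37 C under 5% CO2. Saponin/Triton lysis with SYBR Green I, overnight RT, then fluorescence read.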
# 3D7 = assay: as above; details: P. falciparum in erythrocytes, SYBR Green DNA, 72 h; series mostly up to 28.7 µM
# Method in brief: as §1
# 7G8 = assay: as above; details: P. falciparum in erythrocytes, SYBR Green DNA, 72 h; series mostly up to 28.7 µM
# Method in brief: as §1
# AS120 = assay: as above; details: P. falciparum in erythrocytes, SYBR Green DNA, 72 h; series mostly up to 28.7 µM
# Method in brief: as §1
# ATS189 = assay: as above; details: P. falciparum in erythrocytes, SYBR Green DNA, 72 h; series mostly up to 28.7 µM
# Method in brief: as §1
# CP185 = assay: as above; details: P. falciparum in erythrocytes, SYBR Green DNA, 72 h; series mostly up to 28.7 µM
# Method in brief: as §1
# CP191 = assay: as above; details: P. falciparum in erythrocytes, SYBR Green DNA, 72 h; series mostly up to 28.7 µM
# Method in brief: as §1
# CP192 = assay: as above; details: P. falciparum in erythrocytes, SYBR Green DNA, 72 h; series mostly up to 28.7 µM
# Method in brief: as §1
# CP194 = assay: as above; details: P. falciparum in erythrocytes, SYBR Green DNA, 72 h; series mostly up to 28.7 µM
# Method in brief: as §1
# CP201 = assay: as above; details: P. falciparum in erythrocytes, SYBR Green DNA, 72 h; series mostly up to 28.7 µM
# Method in brief: as §1
# CP203 = assay: as above; details: P. falciparum in erythrocytes, SYBR Green DNA, 72 h; series mostly up to 28.7 µM
# Method in brief: as §1
# CP247 = assay: as above; details: P. falciparum in erythrocytes, SYBR Green DNA, 72 h; series mostly up to 28.7 µM
# Method in brief: as §1
# CP286 = assay: as above; details: P. falciparum in erythrocytes, SYBR Green DNA, 72 h; series mostly up to 28.7 µM
# Method in brief: as §1
# CP291 = assay: as above; details: P. falciparum in erythrocytes, SYBR Green DNA, 72 h; series mostly up to 28.7 µM
# Method in brief: as §1
# P94_40 = assay: as above; details: P. falciparum in erythrocytes, SYBR Green DNA, 72 h; series mostly up to 28.7 µM
# Method in brief: as §1
# PC49 = assay: as above; details: P. falciparum in erythrocytes, SYBR Green DNA, 72 h; series mostly up to 28.7 µM
# Method in brief: as §1
# TAB109 = assay: as above; details: P. falciparum in erythrocytes, SYBR Green DNA, 72 h; series mostly up to 28.7 µM
# Method in brief: as §1
# TAB113 = assay: as above; details: P. falciparum in erythrocytes, SYBR Green DNA, 72 h; series mostly up to 28.7 µM
# Method in brief: as §1
compound,measurement,setting,value
CO/N=C(/C(=O)N[C@H]1C(=O)N2C(C(=O)O)=C(COC(C)=O)CSC12)c1csc(N)n1 (some centres undefined),Potency,[1],8910 nM (active)
Cc1cc(C=O)c(C)n1-c1ccc(Cl)c(C(=O)O)c1,Potency,[1],1120 nM (active)
O=C(COc1ccc2oc(-c3ccco3)cc(=O)c2c1)N1CCCCC1,Potency,[1],79400 nM (active)
CCN(CC)Cc1c(O)c(Cl)cc2c(C)cc(=O)oc12,Potency,[1],14100 nM (active)
Cc1ccc(S(=O)(=O)NC(=O)NC(C)Cc2ccccc2)cc1 (centres undefined),Potency,[2],inactive
same,"activity, negative = inhibition",[3]; parasite line A,7.07%
same,"activity, negative = inhibition",[3]; parasite line B,4.66%
same,Potency,3D7,inactive
same,Potency,7G8,inactive
same,Potency,AS120,inactive
same,Potency,ATS189,inactive
same,Potency,CP185,inactive
same,Potency,CP191,inactive
same,Potency,CP192,inactive
same,Potency,CP194,inactive
same,Potency,CP201,inactive
same,Potency,CP203,inactive
same,Potency,CP247,inactive
same,Potency,CP286,inactive
same,Potency,CP291,inactive
same,Potency,P94_40,inactive
same,Potency,PC49,inactive
same,Potency,TAB109,inactive
same,Potency,TAB113,inactive
CC(C)C[C@@H](NC(=O)[C@@H](Cc1ccccc1)NC(=O)c1cnccn1)B(O)O,Potency,[2],inactive
same,Potency,[3]; parasite line A,79.4 nM (active)
same,Potency,[3]; parasite line B,79.4 nM (active)
same,Potency,3D7,112 nM (active)
same,Potency,7G8,39.8 nM (active)
same,Potency,AS120,100 nM (active)
same,Potency,ATS189,112 nM (active)
same,Potency,CP185,112 nM (active)
same,Potency,CP191,100 nM (active)
same,Potency,CP192,190 nM (active)
same,Potency,CP194,426 nM (active)
same,Potency,CP201,536 nM (active)
same,Potency,CP203,338 nM (active)
same,Potency,CP247,126 nM (active)
same,Potency,CP286,89.1 nM (active)
same,Potency,CP291,151 nM (active)
same,Potency,P94_40,126 nM (active)
same,Potency,PC49,158 nM (active)
same,Potency,TAB109,70.8 nM (active)
same,Potency,TAB113,100 nM (active)
CC(C)(C)C(=O)OCC(=O)C1CCC2C3CCC4=CC(=O)CCC4(C)C3CCC12C (centres undefined),Potency,[2],inactive
same,"activity, negative = inhibition",[3]; parasite line A,6.25%
same,"activity, negative = inhibition",[3]; parasite line B,11.2%
same,Potency,3D7,inactive
same,Potency,7G8,inactive
same,Potency,AS120,inactive
same,Potency,ATS189,inactive
same,Potency,CP185,inactive
same,Potency,CP191,inactive
same,Potency,CP192,inactive
same,Potency,CP194,inactive
same,Potency,CP201,inactive
same,Potency,CP203,inactive
same,Potency,CP247,inactive
same,Potency,CP286,inactive
same,Potency,CP291,inactive
same,Potency,P94_40,inactive
same,Potency,PC49,inactive
same,Potency,TAB109,inactive
same,Potency,TAB113,inactive
C=C1[C@@H]2CC[C@H](C2)C1(C)C,Potency,[2],inactive
same,"activity, negative = inhibition",[3]; parasite line A,10.4%
same,"activity, negative = inhibition",[3]; parasite line B,-2.91%
same,Potency,3D7,inactive
same,Potency,7G8,inactive
same,Potency,AS120,inactive
same,Potency,ATS189,inactive
same,Potency,CP185,inactive
same,Potency,CP191,inactive
same,Potency,CP192,inactive
same,Potency,CP194,inactive
same,Potency,CP201,inactive
same,Potency,CP203,inactive
same,Potency,CP247,inactive
same,Potency,CP286,inactive
same,Potency,CP291,inactive
same,Potency,P94_40,inactive
same,Potency,PC49,inactive
same,Potency,TAB109,inactive
same,Potency,TAB113,inactive
